Screening results: PubChem, several laboratories
A selection: hits, their analogues and other compounds. The true share with any hit is near 5.2%.
esBAF inh – Bmi1 luciferase reporter increase in mESCs, primary screen, esBAF inhibitor project, mouse ES cells, Bmi1 luciferase knock-in, single point | 24 h; 100% = twice the neutral-well signal | reporter increase, % at 12.5 µM | 350,000 tested, 2% active; in the data active = activation above about 40%;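 also: a rise in the Bmi1 reporter signal indicates esBAF inhibition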
SKN-1 inh – suppressors of acrylamide-induced Pgst-4::GFP reporter in worms, primary screen, SKN-1 inhibitor project, whole organism, uHTS, GFP/RFP fluorescence ratio, strain VP596. 360,000 tested, 0.49% active. C. elegans VP596 Pgst-4::GFP/RFP ratio, 24 h. inhibition, % at 21.8 µM. AID 624304, 2012;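 active = interference check ratio from 0.5 to 1.5 plus GFP to RFP signal ratio inhibition reaching or exceeding a fixed threshold, cut at about 30% in these data, passing the limit was not always enough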
Vif inh – HIV Vif self-association inhibitors, primary screen, imaging, HEK293T, single point; HEK293T cells, Vif self-association by quenched fluorescence, 24 h; inhibition, % at 7.49 µM; 340,000 tested, 0.35% active; AID 602346, 2012; in the data active = inhibition above about 50%, passing the limit was not always enough
NadD block – inhibitors of S. aureus NadD, primary screen, biochemical, colorimetric, uHTS; purified NadD enzyme, colorimetric absorbance read-out; inhibition, % at 20 µM; 360,000 tested, 0.78% active; in the data active = inhibition above about 26%
SMARCA2 activ – SMARCA2 (BRM) function activators, primary screen, cell-based, luminescence, high throughput | MG213 cells, MMTV-luciferase reporter, dexamethasone, overnight | activation, % at 9.1 µM | 370,000 tested, 1% active | AID 652017, 2013; in the data active = activation above about 7.8%
GRIN3A LBD mod – binders of NR3A ligand-binding domain, primary screen, biophysical, differential scanning fluorimetry, uHTS; Tm shift relative to glycine control, % at 25 µM; Glutamate receptor ionotropic, NMDA 3A (GRIN3A) ligand-binding domain; NR3A LBD differential scanning fluorimetry, Tm shift; 0% = protein alone, 100% = glycine-bound protein; AID 1259313, 2017; 340,000 tested, 2.5% active;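 active = melting temperature shift of at least 10% of the positive control shift, at one fixed dose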
A number is an active result; n = inactive; u = inconclusive; x = no result shown.

SMILES	esBAF inh	SKN-1 inh	Vif inh	NadD block	SMARCA2 activ	GRIN3A LBD mod
CC(C)COC(=O)N(C)C[C@H]1OCc2ccccc2-c2c(n(C)c3ccccc23)C(=O)N([C@H](C)CO)C[C@@H]1C	n	x	x	x	x	x
O=C(C[C@@H]1C[C@H]2c3cc(NC(=O)Nc4ccccc4)ccc3O[C@H]2[C@@H](CO)O1)NCCN1CCCCC1	n	x	x	x	x	x
C=CCn1nnnc1SCC(=O)Nc1cccc(C(F)(F)F)c1	n	n	n	n	n	16
N=c1n(CCN2CCCCC2)c2ccccc2n1CC(=O)c1cccc([N+](=O)[O-])c1	n	n	n	n	8.6	n
C[C@@H]1CN([C@H](C)CO)C(=O)c2cc(-c3cccnc3)cnc2O[C@@H]1CN(C)C(=O)Nc1ccc2c(c1)OCO2	n	x	x	x	x	x
Cc1ccc(-c2cc(C(=O)NCCCn3ccnc3)c3cc(Br)ccc3n2)o1	n	n	n	49	x	n
CCCOc1ccc(-c2nn(-c3ccccc3)cc2/C=C2\SC(N)=NC2=O)cc1C	n	n	n	n	n	16
C[C@@H]1CN([C@@H](C)CO)S(=O)(=O)c2ccc(-c3ccccc3)cc2O[C@@H]1CN(C)C(=O)Cc1ccccc1	n	x	x	x	x	x
CS(=O)(=O)Nc1ccc2c(c1)[C@H]1C[C@H](CC(=O)N3CCCCC3)O[C@H](CO)[C@H]1O2	n	x	x	x	x	x
COC(=O)c1ccc(CN2C(=O)NC3(CCCCC3)C2=O)cc1	72.5	n	n	n	n	n
Cc1ccc(C)c(NC(=O)NCc2ccccn2)c1	x	n	x	n	n	n
O=C(C[C@H]1C[C@@H]2c3cc(NC(=O)c4ccc5c(c4)OCO5)ccc3O[C@@H]2[C@@H](CO)O1)NCc1ccccn1	n	x	x	x	x	x
Cc1cc(NC(=O)c2ccc3c(c2)OCCO3)ccc1NC(=O)c1cc2ccccc2o1	n	n	n	n	n	15
C#CCOCCOCCOCCNc1nc(N2CCN(C(=O)CCCCCCCCCCNC(=O)[C@H](CCCCN)n3cc(CCO)nn3)CC2)nc(N2CCN(C(=O)CCCCCCCCCCNC(=O)[C@H](CCCN=C(N)N)n3cc(C[C@@H](C)CC)nn3)CC2)n1	n	n	72.3	44.3	x	26.0
C[C@@H]1CCCCO[C@@H](CN(C)Cc2ccccc2)[C@H](C)CN([C@H](C)CO)C(=O)c2cc(NC(=O)CCCN(C)C)ccc2O1	n	x	x	x	x	x
Cc1ccccc1S(=O)(=O)NC(=O)C1(C)CCN1C(=O)CCc1cccs1 (stereo not given)	n	n	68	n	n	x
O=c1oc(CCO)cc2ccc(C#Cc3ccsc3)cc12	79	n	n	n	n	n
COc1ccc(Cc2nc3ccc(C(=O)N4C[C@@H](C)O[C@@H](C)C4)cc3o2)cc1OC	69	n	n	n	n	n
COc1ccc(NC(=O)c2sc3nc(-c4cccnc4)ccc3c2N)cc1	x	n	92	n	n	n
CCCCN(CC)CCNC(=O)c1cc2c(=O)n(C)c3ccccc3c2s1	n	n	n	n	n	n
CCCC#Cc1ccc2c(c1)O[C@H](CN(C)C(C)=O)[C@@H](C)CN([C@@H](C)CO)S2(=O)=O	n	x	x	x	x	x
CNC[C@@H]1Oc2c(NC(=O)Nc3c(C)noc3C)cccc2C(=O)N([C@@H](C)CO)C[C@H]1C	n	x	x	x	x	x
CCN(C(=O)COC(=O)CNC(=O)c1ccc2ccccc2c1)c1c(N)n(Cc2ccccc2)c(=O)[nH]c1=O	n	n	n	n	n	n
CO[C@H]1CN(C)C(=O)c2ccc(NC(=O)NC(C)C)cc2OC[C@H](C)N(C(=O)C2CCC2)C[C@H]1C	n	x	x	x	x	x
Cc1ccc(C)c(NC(=S)c2ccccn2)c1	46	n	x	n	n	n
SMILES	esBAF inh	SKN-1 inh	Vif inh	NadD block	SMARCA2 activ	GRIN3A LBD mod
COc1ccc(-n2c(C)cc(-c3csc(N)n3)c2C)cc1	x	n	n	33	n	n
Cn1c2ccccc2c2ccc3c(c21)C(=O)C=CC3=O	x	n	n	n	n	n
O=C(Nc1ccc(N2CCOCC2)c(Cl)c1)c1ccccc1Cl	x	n	n	n	n	19
Oc1ccc(Nc2ccc3ccccc3c2)cc1	49.1	n	n	n	n	n
O=C(Nc1ccc(S(=O)(=O)N2CCOCC2)cc1)c1ccc(Cl)cc1	n	n	n	n	n	22
O=C(Nc1ccc2c(c1)[C@@H]1C[C@@H](CC(=O)N3CCOCC3)O[C@@H](CO)[C@@H]1O2)C1CCC1	n	x	x	x	x	x
COc1ccc(CC(=O)N(C)Cc2ccc(C(C)(C)C)cc2)cc1S(=O)(=O)N1CCOCC1	n	n	n	n	n	11
O=C(Nc1ccc(Cl)c(Cl)c1)c1ccc(Cl)c(Cl)c1	u	n	n	n	n	42
O=C(NC1CCCC1)c1cc(-c2ccccc2Cl)on1	n	n	n	n	n	n
O=C(Nc1ccc2c(c1)[C@H]1C[C@@H](CC(=O)N3CCOCC3)O[C@@H](CO)[C@H]1O2)Nc1ccccc1F	n	x	x	x	x	x
CN(C)CCCN(C(=O)c1ccc(S(=O)(=O)N2CCc3ccccc32)cc1)c1nc2ccc(F)cc2s1	n	n	n	n	n	n
Cc1cc(C)n(-c2ccc(C(=O)Nc3cccc(S(=O)(=O)N(C)C)c3)cc2)n1	x	n	n	n	n	n
O=C(N/N=C/c1cccc(O)c1)c1ccc(NC(=O)c2cccc([N+](=O)[O-])c2)cc1	x	n	n	n	n	27
On1cnnc1-c1ccccc1	n	n	n	n	n	11
CC1(Cc2cccc(C(F)(F)F)c2)C(=O)Nc2ccc(-c3ccc(F)c(Cl)c3)cc21 (stereo not given)	n	40	n	n	n	x
C[C@H]1CCCCO[C@H](CN(C)S(=O)(=O)c2ccc(Cl)cc2)[C@@H](C)CN([C@@H](C)CO)C(=O)c2cc(NC(=O)CCC(F)(F)F)ccc2O1	n	x	x	x	x	x
CCC(=O)Nc1cccc(-c2nc3ccccc3o2)c1	60	n	n	n	n	n
COc1ccc(/C=C/C(=O)Oc2cccc(/C=N/NC(=O)COc3c(C)cccc3C)c2)cc1	45	n	n	n	n	n
O=C(NCCNc1ccc([N+](=O)[O-])cc1)c1ccc(Cl)cc1	x	n	n	n	n	13
Cc1ccc(NC(=O)c2ccccc2F)nc1	n	n	n	n	n	n
Cc1c(C(=O)Nc2cccc(C(F)(F)F)c2)oc2ccc(S(=O)(=O)N3CCOCC3)cc12	n	36	n	n	n	25
CCOC(=O)c1sc(=S)n(C)c1NC(=O)c1ccccc1	x	n	n	n	n	16
C[C@@H]1CCCCO[C@H](CN(C)C(=O)Nc2ccc(F)cc2)[C@H](C)CN([C@H](C)CO)C(=O)c2cc(N(C)C)ccc2O1	n	x	x	x	x	x
CCCCNC(=O)N(C)c1nc2ccccc2s1	64	n	n	n	n	n
